# Most compounds without a hit are left out; they make up all but 9.3% or so of the library.
# FMDV antiviral: foot and mouth disease virus antiviral activity; FMDV antiviral cell-based qHTS; Potency, µM (series often up to 57.9 µM), without a hit: top-dose activity change, negative = inhibition, hits mostly inhibitors; actives 1.2% (n = 410,000); calls by dose curve; tested in HEK293T cells; further: read-out not given here; potency means the concentration at half of the fitted maximal effect; nearly all actives have a fitted effect of over 45% in size
# Sm TGR block: blocks Schistosoma mansoni thioredoxin glutathione reductase | Q962Y6 | actives 3% (n = 360,000) | Potency, µM (titrated, usually from 114 µM), inactives show at the top dose activity change, negative = inhibition, usual class: inhibitors | AID 485364 | purified TGR, DTNB reduction, TNB absorbance 405 nm; further: potency means the concentration at half of the fitted maximal effect; nearly all actives have a fitted effect of over 60% in size
#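 First, TGR (20 nM dispensed) and NADPH were mixed with compound. Second, a 15 min room-temperature incubation followed. Third, further NADPH and then DTNB were added to start the reaction. Finally, TNB absorbance was monitored kinetically.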
# VACV mCherry inh: vaccinia inhibition (mCherry reporter) | Vaccinia virus mCherry reporter infection, fluorescence | actives 0.63% (n = 310,000) | AID 720579 | Potency, µM (highest dose often 36.5 µM), for inactives: at the highest dose activity change, negative = inhibition, hits mostly inhibitors; calls by dose curve; tested in A549 cells; further: potency means the concentration at half of the fitted maximal effect; nearly all actives have a fitted effect of over 35% in size
# HCV inhibitor: inhibitors of hepatitis C virus infection; Huh7.5.1 HCVcc-Cre infection, luciferase reporter, 44 h; Potency, µM (top dose mostly 41.8 µM), without a hit: at the top dose activity change, negative = inhibition, hits mostly inhibitors; actives 3.4% (n = 340,000); further: potency means the concentration at half of the fitted maximal effect
#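 Antiviral activity was scored by luciferase reporter output from cells infected with HCVcc-Cre (~0.5 moi) in presence of compound, 44 h infection period, cells seeded 1,000/well 4 h prior.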
# VACV Venus inh: vaccinia inhibition (Venus reporter); Vaccinia virus Venus reporter expression, fluorescence; Potency, µM (series often up to 36.5 µM), inactives show top-dose activity change, negative = inhibition, hits mostly inhibitors; actives 0.46% (n = 330,000); calls by dose curve; tested in A549 cells; further: potency means the concentration at half of the fitted maximal effect; nearly all actives have a fitted effect of over 30% in size
# HCMV antiviral: inhibitors of human cytomegalovirus | HFF cells, HCMV-luciferase reporter, 72 h; active compounds read low | activity change, negative = inhibition, % at 57.5 µM | actives 4.5% (n = 410,000) | AID 1259415; in the data active means activity change below about -60%; inconclusive means no clear call, values can overlap the other calls; inactive means above about -39%
#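 Luciferase read-out from HCMV-luciferase-infected HFFs (MOI 1 PFU/cell) 72 h post infection at 37C; compounds added after 16 h cell attachment; activity normalized between buffer-only basal and Salinomycin (10uM) inhibitor controls.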
# An asterisk follows results filed as active; i = inactive; ? = inconclusive; nt = no result given. Unless noted, the call rests on the fitted dose curve; in most records, active means well fitted curve in the direction sought with a large enough effect; inconclusive means small, poorly fitted or top-dose-only effect, or another doubt; inactive means no such curve, though single readings can be large; an effect the other way counts as inactive or inconclusive. On the % scale 0 is the no-effect control and ±100 the full control effect.
SMILES,FMDV antiviral,Sm TGR block,VACV mCherry inh,HCV inhibitor,VACV Venus inh,HCMV antiviral
COc1ccc(CCNC(=O)CCC(=O)c2cccs2)cc1OC,-29%,-4%,-10%,5%,-5%,-26
CC(C)NC(=O)C1(C)Cc2c(-c3cccc(C(N)=O)c3)ccnc2O1 (configuration not stated),-15%,nt,0%,nt,0%,32
C=CCOC(=O)Nc1c(C(=O)OC)[nH]c2ccccc12,-5%,-22%,nt,10µM*,15%,53
c1ccc(-c2cn(-c3ccccc3)c3[n+]2CCS3)cc1,?,-18%,i,?,-15%,?
O=C(NC(Cc1c[nH]c2ccccc12)C(=O)N/N=C/c1cccnc1)c1cccs1 (configuration not stated),-12%,15%,-22%,13%,10%,-78*
CC1=C/C(=C\C=C(C#N)C#N)N(C)c2ccccc21,-14%,10%,i,-12%,119%,-81*
CCN(C(=O)CSc1ncccn1)c1c(N)n(Cc2ccccc2)c(=O)[nH]c1=O,-8%,-3%,-22%,4%,-9%,-24
COc1cc(-c2noc(-c3ccc(NCC4CCCO4)c([N+](=O)[O-])c3)n2)cc(OC)c1OC (configuration not stated),11µM*,-24%,-11%,nt,-9%,-3
Cc1nc2ccc(Cc3ccc4nc(C)[nH]c4c3)cc2[nH]1,-7%,-6%,nt,-7%,-24%,-4
CCOc1ccccc1C(=O)NCC(=O)NNC(=O)c1csc(N2CCOCC2)n1,0%,nt,i,nt,-19%,-19
CC(C)=NNc1nc(-c2ccc([N+](=O)[O-])cc2)cs1,17%,-32%,-14%,-5%,-22%,?
C#CCn1c(C)cc(C)c(S(=O)(=O)c2ccccc2)c1=O,58%,nt,-4%,4%,-9%,69
CCc1ccc(N2C(=O)CN(Cc3cc(OC)c(OC)c(OC)c3)C2=S)cc1,-27%,-9%,-30%,?,-13%,-3
COc1cccc(C(=O)OCC(=O)NCCCc2ccccc2)c1,-4%,79µM*,nt,11%,nt,-25
Cc1cc(OCC(=O)c2ccc(F)cc2)ccc1N1C(=O)CCC1=O,13%,7%,nt,-11%,12%,-28
CCOC(=O)c1c(NC(=O)C2c3ccccc3Oc3ccccc32)sc(C(C)=O)c1C,nt,5%,-24%,0.79µM*,-12%,-82*
CCO[C@@H]1OC(C(=O)Nc2ccccc2)=C[C@H](c2ccc3c(c2)OCO3)[C@H]1CCCO,0%,0%,35%,0%,-2%,8
Cc1ccc(C)c(Nc2nc3c(S(=O)(=O)c4ccc(C(C)C)cc4)nnn3c3ccsc23)c1,-7%,-19%,-28%,nt,-27%,-71*
COc1ccc2[nH]c(=O)c(CN(c3ccccc3)S(=O)(=O)c3ccccc3)cc2c1,-1%,-3%,i,-6%,-6%,-32
CCOC(=O)c1[nH]c2ccc(OC)cc2c1NC(=O)OC,-1%,-1%,nt,-29%,-11%,-29
Cc1cccc(N=N/C(=C\O)C(=O)c2ccc(Br)cc2)c1,-13%,-1%,-24%,10µM*,-5%,-77*
COC(=O)C1CN(C(=O)COc2cccc(C)c2C)c2ccccc2O1 (configuration not stated),17%,11%,nt,9%,nt,96
CCOC(=O)C1(Cc2ccc(OC)cc2)CCN(C(=O)CCN2CCCC2=O)CC1,31%,5%,nt,-3%,nt,-76*
O=C(/C=C/c1ccc(O)cc1)c1ccc(NC2=C(N3CCCCC3)C(=O)c3ccccc3C2=O)cc1,?,25µM*,1.4µM*,10µM*,?,-99*

# Compound activity (PubChem)
